Compound activity: PubChem, several laboratories
Shown are actives, neighbours in structure and some others; about 4.6% of the full set was active somewhere.
SKKanGAS inh: S. pyogenes SKKanGAS growth inhibitors in kanamycin, primary screen, streptokinase expression inhibitor project, SKKanGAS strain, BacTiter-Glo luminescence; 300,000 compounds, 1.3% hits; 6 h; AID 1662, 2009; inhibition, % at 7.5 µM;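 active = mean replicate score, as percent of positive control median, at least 50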;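 also: strain carries kanamycin resistance gene driven by streptokinase promoter and grows in 40 µg/ml kanamycin; loss of luminescence reflects streptokinase promoter inhibition or plain growth inhibition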
tim23-1 inh: growth inhibitors of tim23-1 mutant yeast, primary screen, luminescence, uHTS; S. cerevisiae tim23-1 growth, BacTiter-Glo luminescence, 24 h; inhibition, % at 20 µM; 330,000 compounds, 1.3% hits;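 active = growth inhibition of the mutant yeast at or above 50%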;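 also: temperature-sensitive mutant grown at 25 °C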
TIM10 inh: growth inhibitors of isogenic TIM10 control yeast, primary screen, counter-screen for tim10-1 yeast inhibitor project, luminescence, uHTS | AID 463195, 2010 | S. cerevisiae TIM10 strain growth, BacTiter-Glo luminescence, 24 h | inhibition, % at 10 µM | 330,000 compounds, 1.4% hits;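 active = inhibition of 40% or more at the single tested concentration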;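 also: wild-type TIM10 isogenic control strain grown at permissive 25 °C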
tim10-1 inh: growth inhibitors of tim10-1 mutant yeast, primary screen, luminescence, uHTS; AID 463190, 2010; S. cerevisiae tim10-1 ts strain growth, BacTiter-Glo, 24 h; 330,000 compounds, 2.2% hits; inhibition, % at 20 µM;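 active = inhibition of at least 40%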;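 also: mutant grown at 25 °C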
NALP3 yeast inh: NALP3 inflammasome inhibitors in reconstituted yeast, primary screen, luminescence, uHTS; Yeast reconstituted NLRP3/ASC/caspase-1, beta-gal luminescence, 24 h; inhibition, % at 10 µM; 330,000 compounds, 0.39% hits;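 active = inhibition of 50% or more; inactive = inhibition below 50%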
tim10-1 confirm: growth inhibitors of tim10-1 mutant yeast, confirmation, single concentration, luminescence, S. cerevisiae | shares compounds with tim10-1 inh | S. cerevisiae tim10-1 ts strain growth, BacTiter-Glo, 24 h | inhibition, % at 20 µM | 7,400 compounds, 56% hits | AID 463213, 2010;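 active = inhibition of yeast growth at or above a set limit in either of two repeat tests at 20 µM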;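 also: tim10-1 mutant grown at permissive 25 °C to find synthetic lethal compounds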
TIM10 conf: growth inhibitors of wild-type TIM10 yeast, confirmation, counter-screen for tim10-1 synthetic lethality project, single concentration, luminescence, S. cerevisiae | shares compounds with TIM10 inh | S. cerevisiae tim10 strain growth, BacTiter-Glo luminescence, 24 h | inhibition, % at 10 µM | 4,600 compounds, 63% hits;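 active = inhibition of yeast growth at or above a set limit in either of two replicates at 10 µM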; also: this counterscreen used the strain with wild-type TIM10
Hits are given with their value.

What do the screens show for `COc1ccccc1N1CCN(C(=O)c2cc(-c3ccc(Cl)cc3)on2)CC1`?
SKKanGAS inh: inactive; tim23-1 inh: inactive; TIM10 inh: 48.3; tim10-1 inh: 46.8; NALP3 yeast inh: inactive; tim10-1 confirm: 31.7; TIM10 conf: 30.4

What do the screens show for `O=C(c1ccc([N+](=O)[O-])s1)N1CCN(c2ccccn2)CC1`?
SKKanGAS inh: inactive; tim23-1 inh: inactive; TIM10 inh: 44; tim10-1 inh: 49; NALP3 yeast inh: inactive; tim10-1 confirm: 48; TIM10 conf: 43

How did C=C1CCC[C@]2(C)C[C@H]3OC(=O)C(CNC(C)(CO)CO)[C@H]3CC12 (some centres not stated) do in these assays?
SKKanGAS inh: inactive; tim23-1 inh: inactive; TIM10 inh: 43; tim10-1 inh: 51; NALP3 yeast inh: inactive; tim10-1 confirm: 52; TIM10 conf: 50

Results for Cc1ccccc1CNC(=O)Cc1ccccc1[N+](=O)[O-] ?
SKKanGAS inh: inactive; tim23-1 inh: inactive; TIM10 inh: inactive; tim10-1 inh: inactive; NALP3 yeast inh: inactive

How did CCOC(=O)c1c(NC(=O)C(NCCN(C)C)c2ccccc2)sc2c1CCCC2 (configuration not stated) do in these assays?
SKKanGAS inh: inactive; tim23-1 inh: inactive; TIM10 inh: inactive; tim10-1 inh: inactive; NALP3 yeast inh: inactive

How did Cc1cc(C)c(S(=O)(=O)ON2C(=O)c3ccccc3C2=O)cc1C do in these assays?
SKKanGAS inh: inactive; tim23-1 inh: inactive; TIM10 inh: 45; tim10-1 inh: 71; NALP3 yeast inh: inactive; tim10-1 confirm: 60; TIM10 conf: 74

What do the screens show for `CC1CCN(CC(CS(=O)(=O)c2ccc([N+](=O)[O-])cc2)N2CCC(C)CC2)CC1` (configuration not stated)?
SKKanGAS inh: inactive; tim23-1 inh: inactive; TIM10 inh: 60; tim10-1 inh: 45; NALP3 yeast inh: inactive; tim10-1 confirm: 49; TIM10 conf: 48

What do the screens show for `COc1cc2c(cc1OC)C(c1cc(Br)ccc1F)N(C(=O)CCl)CC2` (configuration not stated)?
SKKanGAS inh: inactive; tim23-1 inh: inactive; TIM10 inh: 45; tim10-1 inh: 42; NALP3 yeast inh: inactive; tim10-1 confirm: 40; TIM10 conf: 43

What do the screens show for `C(=N\Nc1nc(-c2ccccc2)cs1)/c1cccnc1`?
SKKanGAS inh: inactive; tim23-1 inh: inactive; TIM10 inh: inactive; tim10-1 inh: inactive; NALP3 yeast inh: inactive

Results for O=C(c1ccc2[nH]c(=O)c(=O)[nH]c2c1)N1CCN(Cc2ccccc2)CC1 ?
SKKanGAS inh: inactive; tim23-1 inh: inactive; TIM10 inh: inactive; tim10-1 inh: inactive; NALP3 yeast inh: inactive

What do the screens show for `CC(c1ccco1)N(C(=O)C12CC3CC(CC(C3)C1)C2)c1ccccn1` (configuration not stated)?
SKKanGAS inh: inactive; tim23-1 inh: inactive; TIM10 inh: 46; tim10-1 inh: 43; NALP3 yeast inh: inactive; tim10-1 confirm: 36; TIM10 conf: inactive

What do the screens show for `COc1ccc(C(C)(C)C)cc1NC(=O)COC(=O)c1ccc([N+](=O)[O-])o1`?
SKKanGAS inh: inactive; tim23-1 inh: inactive; TIM10 inh: inactive; tim10-1 inh: 53; NALP3 yeast inh: inactive; tim10-1 confirm: inactive; TIM10 conf: 92

How did COc1cnc(-c2ccccc2)nc1Oc1ccccc1C do in these assays?
SKKanGAS inh: inactive; tim23-1 inh: inactive; TIM10 inh: inactive; tim10-1 inh: inactive; NALP3 yeast inh: inactive

How did NC(N)=N/N=C/c1ccccc1 do in these assays?
SKKanGAS inh: inactive; tim23-1 inh: inactive; TIM10 inh: inactive; tim10-1 inh: inactive; NALP3 yeast inh: inactive

Results for COc1ccc(OCC(=O)NNC(=S)NC(=O)c2ccc([N+](=O)[O-])cc2)cc1 ?
SKKanGAS inh: inactive; tim23-1 inh: inactive; TIM10 inh: inactive; tim10-1 inh: inactive; NALP3 yeast inh: inactive

What do the screens show for `COc1cccc(/C=N/NC(=O)c2c(C)nc3ccc(Br)cn23)c1O`?
SKKanGAS inh: 66; tim23-1 inh: inactive; TIM10 inh: 45; tim10-1 inh: 41; NALP3 yeast inh: inactive; tim10-1 confirm: inactive; TIM10 conf: 61

What do the screens show for `O=C(N/N=C/c1cccc([N+](=O)[O-])c1O)C(O)(c1ccccc1)c1ccccc1`?
SKKanGAS inh: inactive; tim23-1 inh: inactive; TIM10 inh: inactive; tim10-1 inh: inactive; NALP3 yeast inh: inactive

How did O=C(c1ccc([N+](=O)[O-])s1)N1CCN(c2ccccc2)CC1 do in these assays?
SKKanGAS inh: inactive; tim23-1 inh: inactive; TIM10 inh: 60; tim10-1 inh: 53; NALP3 yeast inh: inactive; tim10-1 confirm: 47; TIM10 conf: 50

What do the screens show for `CCOc1ccc(Cl)cc1C(c1c(C)[nH][nH]c1=O)c1c(C)[nH][nH]c1=O`?
SKKanGAS inh: inactive; tim23-1 inh: inactive; TIM10 inh: inactive; tim10-1 inh: inactive; NALP3 yeast inh: inactive

How did Cc1ccc(NC2=C(Cl)C(=O)OC2OC(=O)c2ccccc2)c(C)c1 (configuration not stated) do in these assays?
SKKanGAS inh: inactive; tim23-1 inh: inactive; TIM10 inh: inactive; tim10-1 inh: inactive; NALP3 yeast inh: inactive

Results for Cc1ccc(/C(N)=N/OC(=O)COc2ccccc2Cl)cc1 ?
SKKanGAS inh: inactive; tim23-1 inh: inactive; TIM10 inh: inactive; tim10-1 inh: 61; NALP3 yeast inh: inactive; tim10-1 confirm: 42; TIM10 conf: 43

How did COc1ccc(-c2nc(-c3ccccc3)nc(N3CCN(C)CC3)c2C#N)cc1 do in these assays?
SKKanGAS inh: inactive; tim23-1 inh: inactive; TIM10 inh: 52.8; tim10-1 inh: 44.9; NALP3 yeast inh: inactive; tim10-1 confirm: inactive; TIM10 conf: inactive

Results for CCN(C[C@H]1N[C@@](C)(C(=O)OC)[C@H]2C(=O)N(Cc3ccccc3)C(=O)[C@@H]12)C(=O)Nc1ccc(C)cc1 ?
tim23-1 inh: inactive; TIM10 inh: inactive; tim10-1 inh: inactive; NALP3 yeast inh: inactive

How did CC(C)(C)c1cc(C(=O)N/N=C/c2ccc(F)cc2)n(-c2ccccc2)n1 do in these assays?
SKKanGAS inh: inactive; tim23-1 inh: inactive; TIM10 inh: 44.6; tim10-1 inh: 50.8; NALP3 yeast inh: inactive; tim10-1 confirm: 34.2; TIM10 conf: inactive

Results for CCCCCCC(=O)N(O)C1CC(=O)N(Cc2ccccc2)C1=O (configuration not stated) ?
tim23-1 inh: inactive; TIM10 inh: 42.6; tim10-1 inh: 44.9; NALP3 yeast inh: inactive; tim10-1 confirm: 40.7; TIM10 conf: inactive

Results for Cn1ccnc1CC(O)(c1ccccc1)c1ccccc1 ?
SKKanGAS inh: inactive; tim23-1 inh: inactive; TIM10 inh: inactive; tim10-1 inh: inactive; NALP3 yeast inh: inactive

Results for CCc1ccc(/C=C2\SC(=S)N(CCCC(=O)Nc3ccccn3)C2=O)cc1 ?
SKKanGAS inh: inactive; tim23-1 inh: inactive; TIM10 inh: inactive; tim10-1 inh: inactive; NALP3 yeast inh: inactive
